Assay results reported in PubChem BioAssay AID2283123 (EPA ToxCast).
Results filed as inconclusive are left out. Active and inactive are the calls of the source. How the source made its calls: active means hit-call score of the fitted dose curve at least 0.9, where 1 is the maximum; inconclusive means response in the unintended direction; inactive means score below 0.9.

biological target: rat CYP2E1, Cyp2e1 (gene 25086) (UniProt P05182); experiment: NVS_ADME_rCYP2E1: NovaScreen (NVS) CYP450-related Enzyme Activity (ADME) Assay for rat CYP2E1
Method: NVS_ADME_rCYP2E1 is a biochemical, single-readout assay that uses extracted gene-proteins in a cell-free assay. Measurements were taken 1 hour after chemical dosing in a 96-well plate.NVS_ADME_rCYP2E1 is one of one assay component(s) measured or calculated from the NVS_ADME_rCYP2E1 assay. It is designed to make measurements of enzyme activity, a form of enzyme reporter, as detected with fluorescence intensity signals by Fluorescence technology.Data from the assay component NVS_ADME_rCYP2E1 was analyzed into 1 assay endpoint. This assay endpoint, NVS_ADME_rCYP2E1, was analyzed in the positive analysis fitting direction relative to Acetonitrile as the negative control and baseline of activity. Using a type of enzyme reporter, loss-of-signal activity can be used to understand changes in the enzymatic activity as they relate to the gene Cyp2e1. Furthermore, this assay endpoint can be referred to as a primary readout, because this assay has produced multiple assay endpoints where this one serves a enzymatic activity function. To generalize the intended target to other relatable targets, this assay endpoint is annotated to the cyp intended target family, where the subfamily is xenobiotic metabolism.
Binding assays used specific radioligands (tritiated, iodinated) with non-radioactive competitive displacement ligands in agonist or antagonist protocols (as indicated) and various reference compounds and inhibitors to titrate specific binding to receptors and transporters. Most enzyme assays (CYPs, kinases, phosphatases, proteases, HDACs) used recombinant protein and specific substrates (fluorescence mostly, some colorimetric and radioactive) and inhibitors, followed by a biochemical separation of substrate and product. All assays for the biochemical HTS were initially run in duplicate at a single concentration (10 uM for CYP450 assays and 25 uM for all others). Assay-chemical combinations meeting a pre-defined threshold (e.g., 30% inhibition and other criteria defined below) were then run in singleton concentration-response format with maximum concentration of 20 uM for CYPs and 50 uM for all others. Each assay was run with positive and negative controls, and concurrent controls on every plate. The follow-up (secondary) screen tested active chemical-pairs in concentration series, as well as a few additional assays not tested in the primary screen, some selected negative inactives, and several cases re-run in the concentration series for confirmatory purposes.

rat CYP2E1, Cyp2e1 (gene 25086), sequence (P05182 whole entry, looked up): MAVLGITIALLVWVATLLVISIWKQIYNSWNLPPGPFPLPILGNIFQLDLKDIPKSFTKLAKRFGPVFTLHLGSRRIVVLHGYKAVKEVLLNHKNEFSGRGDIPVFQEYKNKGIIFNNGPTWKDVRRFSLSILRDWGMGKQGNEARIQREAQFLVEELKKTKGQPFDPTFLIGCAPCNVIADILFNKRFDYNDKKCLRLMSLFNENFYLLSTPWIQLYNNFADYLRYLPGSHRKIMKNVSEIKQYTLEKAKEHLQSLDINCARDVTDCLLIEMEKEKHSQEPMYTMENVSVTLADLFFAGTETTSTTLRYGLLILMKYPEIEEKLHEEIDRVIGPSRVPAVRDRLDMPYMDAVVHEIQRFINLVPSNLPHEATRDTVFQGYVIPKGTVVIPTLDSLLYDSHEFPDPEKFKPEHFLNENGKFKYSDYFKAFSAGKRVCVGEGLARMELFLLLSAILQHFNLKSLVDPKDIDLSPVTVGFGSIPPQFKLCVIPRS

| Compound | outcome | AC50 |
| --- | --- | --- |
| CNC(=S)S | inactive |  |
| S=C1NCCN1 | inactive |  |
| CCCN(CCOc1c(Cl)cc(Cl)cc1Cl)C(=O)n1ccnc1 |  | 2.54 µM (active) |
| N#Cc1c[nH]cc1-c1cccc2c1OC(F)(F)O2 |  | 0.254 µM (active) |
| COc1nn(CSP(=S)(OC)OC)c(=O)s1 | inactive |  |
| COP(=S)(OC)Oc1ccc([N+](=O)[O-])c(C)c1 | inactive |  |
| C[Si](Cn1cncn1)(c1ccc(F)cc1)c1ccc(F)cc1 |  | 10 µM (active) |
| CC(C1CC1)C(O)(Cn1cncn1)c1ccc(Cl)cc1 (stereo not given) | inactive |  |
| COP(=S)(OC)SCn1nnc2ccccc2c1=O | inactive |  |
| CCOP(=S)(OCC)Oc1ccc2c(C)c(Cl)c(=O)oc2c1 | inactive |  |
